# Laboratory results: publication PMC4336329 (PLoS ONE, 2015)
# In all, about 310,000 compounds went through this assay and about 14,000 (4.5%) showed an effect of 50% or more. Effects have a minus sign here. The full list was thinned out, with strong results kept by preference.
# Target: human ether-à-go-go-related gene (hERG) potassium channel (human, UniProt Q12809)
# Experiment: primary screen, population patch clamp on CHO cells stably expressing hERG; higher = less effect of the substance
# 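Note: peak tail current of the secondary pulse compared with the same well before compound.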
# human ether-à-go-go-related gene (hERG) potassium channel, sequence (Q12809 whole entry, looked up): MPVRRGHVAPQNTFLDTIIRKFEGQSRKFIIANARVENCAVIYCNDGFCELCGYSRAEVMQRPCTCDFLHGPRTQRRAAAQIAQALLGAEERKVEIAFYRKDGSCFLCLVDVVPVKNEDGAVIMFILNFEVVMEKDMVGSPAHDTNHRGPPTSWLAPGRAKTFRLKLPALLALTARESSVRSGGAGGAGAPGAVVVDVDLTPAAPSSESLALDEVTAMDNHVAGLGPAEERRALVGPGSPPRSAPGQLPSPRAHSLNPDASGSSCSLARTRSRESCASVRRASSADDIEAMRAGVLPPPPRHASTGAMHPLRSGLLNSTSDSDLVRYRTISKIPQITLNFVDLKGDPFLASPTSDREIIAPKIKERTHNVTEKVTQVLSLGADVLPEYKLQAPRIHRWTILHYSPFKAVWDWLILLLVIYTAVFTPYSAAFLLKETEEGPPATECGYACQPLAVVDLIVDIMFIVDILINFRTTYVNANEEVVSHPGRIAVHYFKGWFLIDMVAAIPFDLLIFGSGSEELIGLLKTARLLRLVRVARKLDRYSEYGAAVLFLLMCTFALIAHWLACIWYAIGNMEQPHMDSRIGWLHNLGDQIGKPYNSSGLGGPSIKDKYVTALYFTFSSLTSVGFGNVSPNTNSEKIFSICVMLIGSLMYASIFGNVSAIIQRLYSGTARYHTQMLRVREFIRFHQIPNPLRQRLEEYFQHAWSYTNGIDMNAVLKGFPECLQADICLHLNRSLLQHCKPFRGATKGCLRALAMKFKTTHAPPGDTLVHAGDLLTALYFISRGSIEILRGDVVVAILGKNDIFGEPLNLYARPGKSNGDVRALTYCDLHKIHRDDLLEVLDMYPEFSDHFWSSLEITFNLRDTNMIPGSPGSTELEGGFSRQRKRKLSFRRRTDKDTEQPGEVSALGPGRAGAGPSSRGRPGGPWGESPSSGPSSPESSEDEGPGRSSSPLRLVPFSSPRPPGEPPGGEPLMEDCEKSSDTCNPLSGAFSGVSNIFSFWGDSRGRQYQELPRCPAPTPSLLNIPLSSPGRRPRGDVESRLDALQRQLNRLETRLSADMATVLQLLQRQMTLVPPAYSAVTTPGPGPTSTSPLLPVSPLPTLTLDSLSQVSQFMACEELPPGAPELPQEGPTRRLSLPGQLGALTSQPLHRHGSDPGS
row,Compound,"hERG current change (%, negative = inhibition) at 10uM"
1,CCc1ccc(-c2cc(C)no2)cc1S(=O)(=O)Nc1cc(C)on1,10.3%
2,Cc1ccc(C(=O)Nc2cccc(C(F)(F)F)c2)cc1NC(=O)c1csc(-c2ccncc2)n1,-62.5%
3,COc1cc(NS(=O)(=O)c2c(C)[nH]c(C)c2C(=O)N2CCCCC2)cc(OC)c1OC,5.18%
4,Cc1ccc(C(=O)/C=C/NCc2ccc(F)cc2)cc1,-9.71%
5,CCc1c(C)nc(N)nc1N1N=C1SC(C(C)=O)C(C)=O,27.8%
6,CC1=NN(C(=O)c2ccc(Cn3cc(Br)c([N+](=O)[O-])n3)o2)C(O)(C(F)(F)F)C1 (stereo not shown),-16.6%
7,Cc1nn(C)c(C)c1NS(=O)(=O)c1ccccc1Cl,4.16%
8,COc1ccc(C(C)=O)cc1COC(=O)c1ccc(N)c([N+](=O)[O-])c1,35.1%
9,CN(Cc1nc(-c2ccncc2)no1)S(=O)(=O)c1ccccc1,3.91%
10,C=CCOC(=O)C1=C[C@@H](c2coc3ccccc3c2=O)C[C@@H](OCc2ccc(CO)cc2)O1,-40.9%
11,C[n+]1ccc(/C=N/Nc2nc(Cl)c(C#N)c(Cl)c2Cl)cc1.[Cl-],20.2%
12,O=C(NCC1(N2CCCCC2)CCCCC1)c1cccc(NS(=O)(=O)c2ccccc2)c1,-64.4%
13,O=C(/C=C/c1ccc([N+](=O)[O-])cc1)NCCc1ccc(F)cc1,-60.3%
14,COc1ccc(COCC(O)CN2CCC(C(N)=O)CC2)cc1OC (stereo not shown),-7.47%
15,CCO.Cn1c2c(c(=O)n(C)c1=O)C1(C(=O)Nc3ccccc31)C(C#N)=C(N)O2 (stereo not shown),8.3%
16,CN1CCN(C(=O)CCc2ncc(C(F)(F)F)cc2Cl)CC1,11.7%
17,CCc1ccc(CNc2ccc3c(c2)ncn3C(C)(C)C)cc1,-36.1%
18,Cc1nn(C)cc1CN(C)C(=O)c1ccc(OC2CCN(Cc3ccccn3)CC2)cc1,8.65%
19,COc1ccc(CCNC(=O)c2nnn(CC(=O)Nc3ccc(C)cc3C)c2N)cc1OC,13.8%
20,CCOc1ccc(S(=O)(=O)N2CCOCC2)cc1NC(=O)CN1C(=O)NC2(CCCC2)C1=O,5.87%
21,Cc1cc(C)cc(OCC(=O)N2N=C(c3cccnc3)CC2(O)C(F)(F)F)c1 (stereo not shown),-15.3%
22,O=[N+]([O-])c1ccc(CN2CCN(c3ncccn3)CC2)cc1,-32.2%
23,Cc1cccc(CSC2=NCCN2S(=O)(=O)c2ccc(F)cc2)c1,-0.802%
24,CC(O)C[NH+]=c1cc(-c2ccccc2)oc2ccc(Cl)cc12.F[B-](F)(F)F (stereo not shown),-69.4%
25,O=C1C=C(c2ccccc2)C[C@@H](c2ccc3c(c2)OCO3)C1,-4.15%
